From PubChem BioAssay (EPA / NIEHS)
Records with an inconclusive call do not appear. Activity calls are given as the source filed them. How the source made its calls: active means hit-call score of the fitted dose curve at least 0.9, where 1 is the maximum; inconclusive means response in the unintended direction; inactive means score below 0.9.

Columns and labels:
[1] = ATG_XTT_Cytotoxicity: Cytotoxicity Assessment in the Attagene TRANS-FACTORIAL HepG2 Assay (AID 2283584)
How it was run: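 HepG2 human liver cells, transiently transfected with multiple GAL4-UAS reporter units, were dosed and read at 24 h by XTT as cell number. Loss of signal was fitted relative to DMSO negative control baseline.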

[2] = TOX21_p53_BLA_p2_viability: Viability Assessment in the Tox21 HCT-116 p53 Agonism Beta-lactamase Assay, Phase 2 (AID 2283591);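 further: compound exposure lasted 16 h at 37 °C; actives lower the ATP signal meaning cytotoxicity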
How it was run: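 Cytotoxicity readout: CellTiter-Glo ATP luminescence, 30 min at room temperature, after the beta-lactamase read. Cells were HCT116 exposed 16 h at 37C to compounds pin-transferred at 217-fold dilution from DMSO stocks.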

[3] = biological target: Cellular tumor antigen p53 (Homo sapiens) (UniProt P04637); experiment: TOX21_p53_BLA_p2_ratio: Tox21 HCT-116 p53 Agonism Beta-lactamase Assay, Ratio, Phase 2 (AID 2283592)
Sequence of Cellular tumor antigen p53 (Homo sapiens) (P04637 whole entry, looked up): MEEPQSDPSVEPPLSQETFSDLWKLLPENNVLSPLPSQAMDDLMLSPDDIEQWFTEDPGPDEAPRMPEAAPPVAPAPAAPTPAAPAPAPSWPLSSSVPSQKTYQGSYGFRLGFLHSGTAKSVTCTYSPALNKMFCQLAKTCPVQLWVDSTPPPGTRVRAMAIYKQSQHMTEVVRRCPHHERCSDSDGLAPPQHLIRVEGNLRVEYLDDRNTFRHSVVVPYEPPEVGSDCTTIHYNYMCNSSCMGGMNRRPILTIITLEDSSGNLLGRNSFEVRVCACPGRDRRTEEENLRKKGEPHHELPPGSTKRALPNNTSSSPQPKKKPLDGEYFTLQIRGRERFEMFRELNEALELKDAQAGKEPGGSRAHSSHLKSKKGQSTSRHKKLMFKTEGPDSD
How it was run: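 Ratio endpoint: beta-lactamase cleavage of CCF4-AM, blue (460 nm) over green (530 nm). HCT116 reporter line; 16 h treatment, 37C; substrate 2 h RT.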

[4] = TOX21_p53_BLA_p3_viability: Viability Assessment in the Tox21 HCT-116 p53 Agonism Beta-lactamase Assay, Phase 3 (AID 2283593);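 further: cells exposed to compound for 16 h before reading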
How it was run: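 Cellular ATP was quantified by CellTiter-Glo luminescence, read after 30 min at room temperature. Beforehand, HCT116 cells (4000/well) received compound 5 h post-seeding, 217-fold diluted from DMSO, then incubated 16 h at 37C.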

| Compound | outcome [1] | outcome [2] | outcome [3] | outcome [4] | AC50 [4] |
| --- | --- | --- | --- | --- | --- |
| CC(C)CC(=O)OCc1ccccc1 | inactive | inactive | inactive | inactive |  |
| CC(CCC(=O)O)(c1ccc(O)cc1)c1ccc(O)cc1 | inactive |  | inactive | inactive |  |
| CCCCCCCCCCCCCCCCCCOS(=O)(=O)O | inactive | inactive |  |  | 66.9 µM (active) |
| CCCCCCCCCCCC(=O)OCC | inactive | inactive | inactive | inactive |  |
| CN(C)Cc1cc(CN(C)C)c(O)c(CN(C)C)c1 | inactive |  | inactive | inactive |  |
| C=C(C)[C@@H]1CC=C(C)CC1 | inactive | inactive |  | inactive |  |
| O=C(C=Cc1ccccc1)OCCc1ccccc1 | inactive |  | inactive | inactive |  |
| CCCCCC[C@@H](O)C/C=C\CCCCCCCC(=O)OCC(O)CO (stereo partly specified) | inactive |  | inactive | inactive |  |
| CCC1COC(=O)O1 (stereo unspecified) | inactive |  | inactive |  |  |
| CC(C)(O)Cc1ccccc1 | inactive |  | inactive |  |  |
| CC(Cl)COP(=O)(OCC(C)Cl)OCC(C)Cl (stereo unspecified) | inactive | inactive |  | inactive |  |
| Nc1ccc(C(=O)OCCCOC(=O)c2ccc(N)cc2)cc1 | inactive | inactive |  | inactive |  |
| O=C(OCCc1ccccc1)c1ccccc1 | inactive |  | inactive |  |  |
| CC1OC(=O)C(C)OC1=O (stereo unspecified) | inactive | inactive | inactive | inactive |  |
| CC(=O)OC/C=C(/C)CCC=C(C)C | inactive |  | inactive |  |  |
| Cc1cc(C)n(CO)n1 | inactive | inactive |  | inactive |  |
| Nc1ncnc2nc[nH]c12 | inactive |  | inactive |  |  |
| c1ccc2cnccc2c1 | inactive | inactive |  | inactive |  |
| C=C1C[C@H]2[C@@H]3C=C(C)C4=CC(=O)CC[C@]4(C)[C@H]3CC[C@]2(C)[C@@]1(OC(C)=O)C(C)=O | inactive | inactive | inactive | inactive |  |
